Hit rate of the full screen: of about 400,000 compounds, about 2,100 (0.53%) were called active. Not shown: some 14% with an inconclusive outcome. How the calls were made is not given here. The full list was thinned out, with actives kept by preference.

The target in this experiment is Ataxin-2 (Homo sapiens) (UniProt Q99700). Nature of the experiment: qHTS for Inhibitors of ATXN expression. The experiment is classed as functional. (qHTS replaces the single test concentration by a dilution series.)
Ataxin-2 (Homo sapiens), sequence (Q99700 whole entry): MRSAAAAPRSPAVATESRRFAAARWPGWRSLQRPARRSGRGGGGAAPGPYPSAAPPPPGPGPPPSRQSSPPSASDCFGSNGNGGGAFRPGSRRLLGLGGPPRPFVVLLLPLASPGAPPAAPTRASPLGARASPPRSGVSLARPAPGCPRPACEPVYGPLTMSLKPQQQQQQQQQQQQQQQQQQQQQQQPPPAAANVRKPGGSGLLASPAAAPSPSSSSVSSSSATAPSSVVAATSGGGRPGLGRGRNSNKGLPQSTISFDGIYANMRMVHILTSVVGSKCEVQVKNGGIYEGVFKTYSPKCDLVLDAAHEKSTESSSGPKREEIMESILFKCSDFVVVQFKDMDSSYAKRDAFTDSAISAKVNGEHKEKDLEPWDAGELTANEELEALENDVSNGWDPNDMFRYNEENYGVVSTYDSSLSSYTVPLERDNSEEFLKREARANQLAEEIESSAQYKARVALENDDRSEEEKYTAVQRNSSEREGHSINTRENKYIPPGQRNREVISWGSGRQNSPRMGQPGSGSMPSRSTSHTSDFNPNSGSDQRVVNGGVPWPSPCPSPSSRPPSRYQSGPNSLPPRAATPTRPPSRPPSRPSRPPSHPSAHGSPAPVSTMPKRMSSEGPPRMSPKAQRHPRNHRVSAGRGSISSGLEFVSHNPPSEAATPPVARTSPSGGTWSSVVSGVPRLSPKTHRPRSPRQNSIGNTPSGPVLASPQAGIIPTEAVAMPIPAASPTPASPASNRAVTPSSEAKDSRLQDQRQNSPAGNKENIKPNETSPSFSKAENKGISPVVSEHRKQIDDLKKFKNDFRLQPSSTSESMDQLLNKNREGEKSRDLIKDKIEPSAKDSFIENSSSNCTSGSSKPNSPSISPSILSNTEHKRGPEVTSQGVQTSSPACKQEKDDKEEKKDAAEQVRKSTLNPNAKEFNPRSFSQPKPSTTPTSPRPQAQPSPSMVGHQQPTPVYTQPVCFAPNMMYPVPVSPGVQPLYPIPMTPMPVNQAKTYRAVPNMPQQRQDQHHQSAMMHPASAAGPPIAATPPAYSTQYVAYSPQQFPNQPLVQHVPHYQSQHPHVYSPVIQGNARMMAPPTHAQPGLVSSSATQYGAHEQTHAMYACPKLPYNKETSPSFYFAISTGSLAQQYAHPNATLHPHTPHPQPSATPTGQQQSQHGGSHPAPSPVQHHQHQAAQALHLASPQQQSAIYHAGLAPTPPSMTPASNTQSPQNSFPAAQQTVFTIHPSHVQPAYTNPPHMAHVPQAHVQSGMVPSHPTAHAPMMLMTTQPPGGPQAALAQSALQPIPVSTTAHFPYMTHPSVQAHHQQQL
Take `COc1ccc(CN2CCCC(C(=O)N3CCCCC3)C2)cc1` (stereo not drawn): the Potency result was “inactive”.
To `COc1ccc(-c2nnc(C3CCN(S(=O)(=O)c4ccccc4)CC3)o2)cc1` belongs 26.7 µM (active); to `CN(/N=C/c1ccc2c(c1)OCO2)c1nc(N2CCOCC2)nc(N2CCOCC2)n1`, “inactive”.
As for `CCOC(=O)c1c(N)n(CCOC(=O)c2cccs2)c2nc3ccccc3nc12`, the Potency result was “inactive”.
The same measure for `NC(=O)NN=C1CCN2CCCc3cccc1c32`: “inactive”; for `Cc1ccsc1/C=N/N=C/c1sccc1C`: “inactive”.
To `Cc1cc(NC(=O)/C(C#N)=C/c2ccc(-c3ccc(SC(F)F)cc3)o2)n(-c2ccccc2)n1` belongs “inactive”; to `CCCCNc1ccc2c3c(cccc13)C(=O)N(CCCC)C2=O`, “inactive”; to `CCOC(=O)N1CCN(Cc2nc3ccc([N+](=O)[O-])cc3c(=O)n2-c2cccc(OC)c2)CC1`, “inactive”.
Turning to `Nc1nc(N)c2cc(Sc3ccc(Cl)cc3)ccc2n1`, the Potency was 35.5 µM (active).
The same measure for `CCn1nc(NC(=O)c2cccs2)c2cc3ccccc3nc21`: “inactive”; for `CCOc1cc(Br)c(C(C)NC(=O)c2cccnc2)cc1OCC` (stereo not drawn): “inactive”.
Turning to `CCc1ccccc1NC(=O)CN(C)C(=O)Cn1ncc(Cl)c(Cl)c1=O`, the Potency is 35.5 µM (active).
Regarding `CSCCC(=O)N(C)CC1CCCN(CCc2cccc(C(F)(F)F)c2)C1` (stereo not drawn), the Potency entry was “inactive”.
`CCc1cnc(Nc2nc(C(N)Cc3ccc(F)cc3)cs2)nc1` (stereo not drawn): the Potency was 25.1 µM (active).
Regarding `O=C(Nc1ccc(Cl)cc1)/C(=C/c1cccc(O)c1)c1nc2ccccc2s1`, the Potency was 12.6 µM (active).
Turning to `Cc1ccc(C(=O)Nc2nc3n(n2)C(c2ccc(F)cc2)C=C(c2ccccc2)N3)cc1` (stereo not drawn), the Potency result is “inactive”.
On to `CCCCNC(=O)c1cc2nc(-c3ccc(OC)cc3)cc(C(F)(F)F)n2n1`, for which the Potency result was “inactive”.
For the compound `COc1ccccc1NC(=O)c1sc2nc(C)c(C(=O)Nc3ccc(C)cc3C)c(-c3cccs3)c2c1N`, the Potency result was “inactive”.
Take `O=C1CCn2c1c(O)c1ccccc1c2=O`: the Potency result is “inactive”.
In the case of `Cc1ccccc1Nc1nc(N)nc(CN(C)Cc2ccccc2Cl)n1`, the Potency result was “inactive”.
To `CN(C(=O)CSc1nc2ccc(NC(=O)c3ccco3)cc2s1)c1ccccc1` belongs 39.8 µM (active); to `CC(C)c1ccc2[nH]c(O)c(N=NC(=O)c3cccc(S(=O)(=O)Nc4cccc(Cl)c4)c3)c2c1`, 1.41 µM (active).
Turning to `CCOC(=O)CCS(=O)(=O)c1nc(-c2ccccc2)cc(C(F)(F)F)n1`, the Potency is 31.6 µM (active).
To `COc1ccc(CNC[C@@H](CCCCN(C)Cc2ccc(OC)cc2)N2C[C@H](c3ccccc3)N(CCc3ccc(Cl)c(Cl)c3)C(=O)C2=O)cc1` belongs 25.1 µM (active).
With `OCc1ccccc1-c1ccc2nccn2c1`, the Potency result was “inactive”.
Turning to `CCCCCc1c(-c2cccc(OC)c2)ncn1CCc1ccccc1OC`, the Potency is 31.6 µM (active).
For the compound `O=Cc1cn(-c2ccccc2)nc1-c1cc2cc(O)ccc2oc1=O`, the Potency entry is “inactive”.
To `COc1ccc(/C=C/C(=O)C2C(=O)C=C(C)OC2=O)cc1O` (stereo not drawn) belongs “inactive”.
With `CCCCn1c(N)c(N(CCOC)C(=O)CN2c3ccccc3CC2C)c(=O)[nH]c1=O` (stereo not drawn), the Potency entry was “inactive”.
The same measure for `NC(c1ccccc1)c1csc(NC(=O)Nc2ccc(OC(F)(F)F)cc2)n1` (stereo not drawn): 39.8 µM (active).
Regarding `N#CCc1nc(C(c2ccccc2)c2ccccc2)no1`, the Potency entry is “inactive”.
Turning to `COc1ccc(OC)c(CN2CCN(Cc3cc(=O)oc4cc(O)ccc34)CC2)c1`, the Potency entry was “inactive”.
Turning to `O=C1/C(=C\c2cc([N+](=O)[O-])ccc2O)SC(=S)N1Cc1ccc(Cl)cc1`, the Potency was 35.5 µM (active).
On to `Fc1cccc(Cc2c(-c3ccco3)nc3ccc(Cl)cn23)c1`, for which the Potency is 39.8 µM (active).
To `Cc1cc(=O)oc2cc(O[C@@H]3O[C@H](CO)[C@H](O)[C@H](O)[C@H]3O)ccc12` belongs “inactive”.
Regarding `CCCCc1ccc(/C(C)=N/Nc2cc(N3CCOCC3)nc(C)n2)cc1`, the Potency entry was “inactive”.
As for `CCCn1/c(=N\C(=O)c2c(-c3c(F)cccc3Cl)noc2C)c(C(=O)OCC)cc2c(=O)n3ccccc3nc21`, the Potency entry was “inactive”.
`CCOc1ccc(NC(=O)c2cn(CC(C)C)c(=O)c3c2c2ccccc2n3C)cc1`: the Potency was 17.8 µM (active).
Turning to `O=C(c1coc(=O)c(Br)c1)N1CCC(C(O)(c2ccccc2)c2ccccc2)CC1`, the Potency entry was “inactive”.
As to `Nc1nc(-c2sc3nc4c(cc3c2N)CCCC4)nc(N2CCOCC2)n1`, the Potency result was “inactive”.
In the case of `CCCCCCc1cc2cc(S(=O)(=O)c3ccc(Cl)cc3)c(=O)oc2cc1O`, the Potency entry was “inactive”.
For the compound `CCCCc1c(-c2ccccc2F)ncn1CCc1ccccc1OC`, the Potency was 31.6 µM (active).
Consider `Cc1nc2nc(SCC(=O)O)nn2c(C)c1Cc1ccccc1Cl`, for which the Potency result is “inactive”.
On to `CC(C)(C)C1CCC(CN2C(Nc3ccccc3)=NC[C@@H]2Cc2ccccc2)CC1` (stereo partly drawn), for which the Potency was 25.1 µM (active).
To `Cn1c(-c2cc3ccc(OC(=O)C(C)(C)C)cc3oc2=O)nc2ccccc21` belongs “inactive”; to `CNC(=O)c1ccc(NC(=O)CC2SC(N3CCCC3)=NC2=O)cc1` (stereo not drawn), “inactive”.
For `COCCN1C=C(C(=O)OC)C(c2ccccc2C(F)(F)F)C(C(=O)OC)=C1`, the Potency entry was “inactive”.
With `Oc1nncc2c3ccccc3n(Cc3cccc(Cl)c3)c12`, the Potency entry was “inactive”.
With `COc1cc(/C=C2\C=CC(=O)O2)cc(OC)c1`, the Potency entry is “inactive”.
As to `O=S(=O)(Nc1nccs1)c1ccc(F)cc1`, the Potency entry is “inactive”.
To `CCOc1ccc2nc(C)cc(Nc3cccc([N+](=O)[O-])c3)c2c1` belongs 39.8 µM (active); to `C=C(C)CSc1cc(C)c(C#N)c2nc3ccccc3n12`, “inactive”; to `CN1CCN(c2ccc(NC(=O)c3sc4ccccc4c3Cl)cc2)CC1`, “inactive”.
Take `COc1cc(C=C2C(=O)C=CC2=O)ccc1O`: the Potency was 14.1 µM (active).
On to `CC(C)C[C@H]1COc2cccc(N3CCN(Cc4ccccc4F)CC3)c2S(=O)(=O)N1`, for which the Potency was 12.6 µM (active).
With `C=CCn1c(SCCN2C(=O)c3ccccc3C2=O)nc2scc(-c3ccc(F)cc3)c2c1=O`, the Potency result is “inactive”.
The same measure for `COc1ccc2[nH]c(C(=O)N(Cc3ccccn3)Cc3ccccn3)cc2c1`: “inactive”; for `Cc1cc(Br)ccc1SCC(=O)OCC(O)=C(C#N)c1nc2ccccc2[nH]1`: 39.8 µM (active).
To `CCCSc1nsc(NC(=O)Nc2ccc(F)cc2F)n1` belongs 31.6 µM (active); to `O=S(=O)(NCc1csc(-c2cccs2)n1)c1cccc(C(F)(F)F)c1`, “inactive”.
As for `O=C(OCc1ccc(O)cc1)c1c(-c2ccsc2)oc2ccc(N3CCOCC3)cc12`, the Potency entry was “inactive”.
For `CCc1cc2ccc(OC)cc2nc1SCC(=O)N1CCN(C(=O)c2ccco2)CC1`, the Potency was 25.1 µM (active).
With `CC(OC(=O)c1ccc([N+](=O)[O-])s1)C(=O)NC1CCCCC1C` (stereo not drawn), the Potency result was “inactive”.
Regarding `CC(=O)c1ccc(NS(=O)(=O)c2ccc3c(c2)N(C(C)=O)CCO3)cc1`, the Potency entry was “inactive”.
Take `COc1ccc2c(c1)C(=NN)c1cc(OC)ccc1-2`: the Potency was 31.6 µM (active).
Consider `Cc1ccc(C)c(-n2c3nc(=O)n(C)c(=O)c-3cc3ccccc32)c1`, for which the Potency result is “inactive”.
The same measure for `O=C(CCC1CCCC1)NNC(=O)c1ccc(F)cc1`: “inactive”.
For the compound `CCOCCCNC(=O)CN1CCN(S(=O)(=O)c2ccc3c(c2)CCC3)CC1`, the Potency entry is “inactive”.
To `COc1ccc(-c2noc(CSc3nnc(Cc4ccccc4)n3-c3cccc(C)c3)n2)cc1` belongs 39.8 µM (active); to `COc1ccc(CNC(=O)COC(=O)c2ccc(OCC3CCCO3)cc2)cc1` (stereo not drawn), “inactive”; to `CCN(CC)c1ccc(/C=c2\sc3nc4ccccc4n3c2=O)c(O)c1`, “inactive”.
For the compound `COc1cccc(-c2[nH]c(C(=O)NCC3CCCO3)cc3c4ccccc4nc2-3)c1` (stereo not drawn), the Potency is 17.8 µM (active).
As for `NC(Cc1ccc(F)cc1)c1csc(Nc2ccc(C(=O)c3ccccc3)cc2)n1` (stereo not drawn), the Potency was 39.8 µM (active).
`N#Cc1cccc(-c2csc(C(O)(c3ccccc3)C(F)(F)F)n2)c1` (stereo not drawn): the Potency is 20 µM (active).
With `O=C(NCc1cccc(C(F)(F)F)c1)c1cccc2c1C(=O)c1ccc(N3CCC(Cc4ccccc4)CC3)cc1S2(=O)=O`, the Potency entry is “inactive”.
The same measure for `CCC(C)n1c(=N)c(C#N)cc2c(=O)n3cccc(C)c3nc21` (stereo not drawn): “inactive”; for `O=C(CN1C(=O)c2cccc3cccc1c23)Nc1ccccc1`: “inactive”.
To `CCOC(=O)C1=C(COC(=O)COc2cccc(C)c2C)NC(=O)NC1C` (stereo not drawn) belongs “inactive”.
As to `COc1cccc(C(=O)NNS(=O)(=O)c2ccccc2)c1`, the Potency entry was “inactive”.
In the case of `Cc1ccc(NCc2nnc(SCC(=O)O)n2-c2ccc(C)cc2)cc1`, the Potency result is “inactive”.
In the case of `CC1CCN(S(=O)(=O)c2ccc3c4c2CC(=O)N4CC(C)S3)CC1` (stereo not drawn), the Potency was 31.6 µM (active).
As for `CC[C@@H](C)[C@H](NC(=O)OC(C)(C)C)c1nnc(S(=O)(=O)Cc2cc(C)ccc2C)o1`, the Potency is 39.8 µM (active).
To `COc1ccc(CNC2=NC(=O)CC(C(=O)Nc3ccc([N+](=O)[O-])cc3C)S2)cc1` (stereo not drawn) belongs “inactive”; to `Cc1c(C(=O)Nc2ccc(S(=O)(=O)N(C)C3CCN(C)CC3)cc2)oc2c(Cl)cccc12`, 39.8 µM (active); to `CC(C)OCCCNC(=O)NC(=O)c1ccc(Cl)cc1`, “inactive”.
In the case of `COC(=O)C1=CN(C)C=C(C(=O)OC)C1c1ccccc1Cl`, the Potency entry was “inactive”.
Turning to `O=C(COc1coc(CN2CCc3ccccc32)cc1=O)N1CCCCC1`, the Potency result was “inactive”.
For `Cc1cc(NC(=S)NC(=O)c2ccccc2)ccc1-c1cc2ccccc2oc1=O`, the Potency is 17.8 µM (active).
As to `COc1cc(/C=N/NC(=O)C(=O)NCc2ccco2)ccc1O`, the Potency result was “inactive”.
Regarding `CCCCCc1c(-c2ccccc2F)ncn1CCc1ccccc1OC`, the Potency is 28.2 µM (active).
To `CCCCNc1c(N)n(CC(C)C)c(=O)[nH]c1=O` belongs “inactive”; to `OC(CN1C2=NCCCN2c2ccccc21)c1ccc2c(c1)OCO2` (stereo not drawn), “inactive”; to `CCn1ccc2c(OCC(=O)Nc3ccc(C)c(Cl)c3)cccc2c1=O`, 39.8 µM (active).
As to `O=C(O)/C(=C\c1ccco1)NC(=O)c1ccco1`, the Potency result is “inactive”.
In the case of `C=CCN=C(S)Nc1ccc(C(N)=O)cc1`, the Potency entry is “inactive”.
With `c1ccc(N2N=C(c3cccs3)CC2c2ccco2)cc1` (stereo not drawn), the Potency entry is “inactive”.
With `COCCCN=C(S)Nc1ccc2nc(N3CCOCC3)cc(C)c2c1`, the Potency result was “inactive”.

Source of the values: ChEMBL document CHEMBL1201862, “PubChem BioAssay data set” (2004).
